# FLuc inh: Firefly luciferase inhibition profiling of diverse chemical library using quantitative high-throughput screening | actives 2.5% (n = 76,000) | Potency, µM (titrated, usually from 115 µM), usual class: inhibitors | Luciferin 4-monooxygenase (Photinus pyralis), P08659 | purified P. pyralis luciferase, luminescence, biochemical; also: % is scaled to controls: 0 for no effect and ±100 for the full control effect; nearly all actives have a fitted effect of over 65% in size
# Target sequence (P08659 whole entry, looked up): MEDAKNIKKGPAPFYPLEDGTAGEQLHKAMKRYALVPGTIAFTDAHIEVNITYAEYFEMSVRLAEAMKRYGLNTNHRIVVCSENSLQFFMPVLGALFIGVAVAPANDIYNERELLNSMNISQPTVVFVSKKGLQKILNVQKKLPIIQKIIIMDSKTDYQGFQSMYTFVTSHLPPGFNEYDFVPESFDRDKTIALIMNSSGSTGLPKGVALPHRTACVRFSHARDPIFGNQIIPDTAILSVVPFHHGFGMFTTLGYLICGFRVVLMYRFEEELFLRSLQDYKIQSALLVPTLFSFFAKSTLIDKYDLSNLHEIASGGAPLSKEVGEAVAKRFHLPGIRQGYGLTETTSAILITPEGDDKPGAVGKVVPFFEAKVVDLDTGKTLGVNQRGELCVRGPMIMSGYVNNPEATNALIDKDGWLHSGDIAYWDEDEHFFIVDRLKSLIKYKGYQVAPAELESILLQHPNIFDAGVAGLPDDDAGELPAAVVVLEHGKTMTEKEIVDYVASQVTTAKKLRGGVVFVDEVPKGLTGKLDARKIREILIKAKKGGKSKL
#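 Purified P. pyralis luciferase (10nM final) in 50mM Tris acetate pH 7.5, 10mM Mg acetate, 0.01% Tween-20, 0.05% BSA with 10uM D-luciferin and 10uM ATP. Compounds titrated qHTS. Luminescence imaged on CCD.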
# 3T3 cytotox: Cytotoxic Profiling in NIH 3T3 Cell Line of Diverse Libraries Using Quantitative High-Throughput Screening; Potency, µM (top dose mostly 96.7 µM), without a hit: at the highest dose activity change, negative = cytotoxicity, usual class: inhibitors; actives 4.3% (n = 94,000); NIH 3T3 viability, CellTiter-Glo ATP luminescence, 48-72 h; AID 1345082, 2018; also: % is scaled to controls: 0 for no effect and ±100 for the full control effect; nearly all actives have a fitted effect of over 55% in size
#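 Cells were seeded at 400 per well, treated with pin-transferred compound, and kept 48 or 72 hr at 37 °C before CellTiter-Glo addition and luminescence imaging of cellular ATP.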
# hNpr1 antagonist: Natriuretic polypeptide receptor (hNpr1) antagonism - Primary qHTS; HEK293 hNpr1 GloSensor cGMP, ANP-stimulated luminescence; actives 1.6% (n = 76,000); Potency, µM (titrated, usually from 46.3 µM), without a hit: at the top dose activity change, negative = inhibition, hits mostly inhibitors; Atrial natriuretic peptide receptor 1 (Homo sapiens), P16066; calls by dose curve; also: % is scaled to controls: 0 for no effect and ±100 for the full control effect; nearly all actives have a fitted effect of over 60% in size
#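 Compound pre-incubated 30 min at room temperature on GloSensor-loaded HEK293 cells stably carrying hNpr1 and the pGS-40F cGMP biosensor. Stimulation uses hNppA at 0.1 nM final; luminescence is taken at baseline and 20 min post-agonist.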
# HEK cytotox: Cytotoxic Profiling in HEK 293 Cell Line of Diverse Libraries Using Quantitative High-Throughput Screening | Potency, µM (highest dose often 115 µM), for inactives: at the top dose activity change, negative = cytotoxicity, most hits filed as inhibitors | actives 6.6% (n = 94,000) | HEK 293 viability, ATP luminescence (CellTiter-Glo), 48-72 h; also: % is scaled to controls: 0 for no effect and ±100 for the full control effect; nearly all actives have a fitted effect of over 60% in size
#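 CellTiter-Glo luminescence (cellular ATP) was read after 48 or 72 hr of compound exposure at 37 degree Celsius. Cells were HEK 293 plated at 250 cells/well.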
# Npr1 antag conf: Natriuretic polypeptide receptor (hNpr1) antagonism - Confirmation; HEK293 hNpr1 cGMP GloSensor luminescence, ANP-stimulated; actives 76% (n = 1,400); shares compounds with hNpr1 antagonist; Potency, µM (titrated, usually from 57.6 µM), without a hit: top-dose activity change, negative = inhibition, actives largely listed as inhibitors; calls by dose curve; also: nearly all actives have a fitted effect of over 70% in size
# NPR2 antag: Natriuretic polypeptide receptor (hNpr2) antagonism - Subtype selectivity assay; shares compounds with hNpr1 antagonist; HEK293 hNpr2 GloSensor cGMP luminescence, CNP-stimulated; Potency, µM (top dose mostly 57.6 µM), without a hit: at the highest dose activity change, negative = inhibition, actives largely listed as inhibitors; actives 67% (n = 1,400); calls by dose curve; also: nearly all actives have a fitted effect of over 70% in size
# FLuc inh counter: Natriuretic polypeptide receptor (hNpr1) antagonism - Confirmation firefly luciferase (FLuc) inhibition counterscreen; shares compounds with hNpr1 antagonist; purified FLuc enzyme, luminescence, Km substrate; Potency, µM (top dose mostly 57.6 µM), for the others: at the highest dose activity change, negative = inhibition, hits mostly inhibitors; actives 0.7% (n = 1,400); AID 1347047, 2019; also: 0% is about no effect
# GloSensor cGMP: Natriuretic polypeptide receptor (hNpr1) antagonism - Counterscreen GloSensor control cell line | shares compounds with hNpr1 antagonist | AID 1347051, 2019 | actives 69% (n = 1,400) | Potency, µM (titrated, usually from 57.6 µM), for the others: at the highest dose activity change, negative = inhibition, actives largely listed as inhibitors | HEK293 GloSensor cGMP, SNP-stimulated, luminescence; calls by dose curve; also: % is scaled to controls: 0 for no effect and ±100 for the full control effect; nearly all actives have a fitted effect of over 70% in size
# Starred values were filed as active, the others as inactive; i = inactive; ? = inconclusive; . = no result given; [ ] = dose if it differs, or a comment. Compounds with a hit are over-represented: about 11% of the library has one in this group of screens. Unless noted, calls follow the shape of the dose curve; as a rule, active = well fitted curve in the direction sought with a large enough effect; inconclusive = small, poorly fitted or top-dose-only effect, or another doubt; inactive = no such curve, though single readings can be large; an effect the other way counts as inactive or inconclusive. Potency is read from the fitted curve at half-maximal effect.
SMILES,FLuc inh,3T3 cytotox,hNpr1 antagonist,HEK cytotox,Npr1 antag conf,NPR2 antag,FLuc inh counter,GloSensor cGMP
COc1ccc2c(c1)c(CN1CCc3nn(C)c(=O)n3CC1)cn2C,i,?,-8%,?,.,.,.,.
Cc1nn2c(c1-c1ccccc1-c1ccccc1)N(Cc1ccccc1)CCC2,i,13µM*,14µM*,?,6.3µM*,8.9µM*,-8%[86.2 µM],4µM*
O=C(CCc1c[nH]c2ccccc12)Nc1cccc(-c2nnc3n2CCCC3)c1,i,?,-15%,?,.,.,.,.
O=C(Nc1cccc(Cl)c1)c1ccc2nc(-c3cccnc3)oc2c1,.,-22%,.,-30%,.,.,.,.
Cc1cc(C)c(S(=O)(=O)N2CC(c3nc(-c4ccncc4)no3)C2)c(C)c1,i,?,14µM*,45µM*,24µM*,22µM*,-1%,22µM*
CN1C[C@@H](NC(=O)Nc2ccc(Cl)cc2)C[C@H]1c1nc(-c2ccc(F)cc2)no1,i,?,32µM*,32µM*,13µM*,20µM*,1%[86.2 µM],13µM*
CN(Cc1cccc2cnccc12)C(=O)c1cc(COc2ccc(F)cc2F)on1,i,?,11µM*,?,24µM*,22µM*,-1%,19µM*
COc1ccc2ccc(OCc3nc(C(=O)N(C)Cc4cc(C)no4)co3)cc2c1,i,?,?,?,31µM*,?,-22%,?
CN1CC(=O)N(C2CCNC2)Cc2c1ncnc2N1CC[C@H](N(C)C)C1 (stereo not given in full),.,i,.,i,6%,-1%,0%,2%
Cc1noc2c(N3CC(O)C3)cc(-c3ccsc3)nc12,i,?,0%[70.6 µM],-28%[230 µM],.,.,.,.
CC1(C)[C@H](Cc2cc(CN3CCN(c4ccccc4)CC3)on2)C[C@@H]1NC(=O)Nc1ccc(F)cc1,i,?,13µM*,?,19µM*,22µM*,3%,19µM*
CC(C)(C)NC(=O)N1CCCC1c1nc(CCOCC2CC2)no1 (stereo not given),.,i,.,i,.,.,.,.
O=C(N[C@H]1CCN2C(=O)c3cc(-c4ccc(F)cc4F)ccc3NC(=O)[C@H]12)c1cccs1,i,?,-23%,?,?,?,?,-23%
O=c1c2c(n(Cc3cccnc3)n1CCc1ccccc1)CN(Cc1cccc(O)c1)CC2,i,?,-1%,-6%,.,.,.,.
O=C(C[C@@H]1CCNC[C@@H]1Cc1cc(COc2ccccc2)on1)NCc1cccs1,i,?,-13%[70.6 µM],?,.,.,.,.
COc1ccccc1N1CCN([C@@H]2[C@H](O)[C@H](CO)O[C@@H]2CN(Cc2ccc(F)cc2)Cc2ccc(F)cc2)CC1,i,32µM*,?,28µM*,?,14µM*,0%,-24%
O=C(Cc1cccc(Cl)c1)NC1CCN(c2nc3ncccc3o2)C1 (stereo not given),.,-25%[138 µM],.,-19%[172 µM],.,.,.,.
CN(C)c1ccc2ncc(Nc3ccc(Oc4ccccc4)cc3)n2n1,i,25µM*,28µM*,35µM*,31µM*,31µM*,-24%[86.2 µM],31µM*

# Assay outcomes as filed in PubChem BioAssay.
